Values joined by “and” are separate entries in the source; they are usually repeats but may differ in a detail not shown here. Identical values can stand only once. Hit rate of the full screen: of about 410,000 compounds, about 18,000 (4.4%) were called active. Not shown: some 7% with an inconclusive outcome. Many of the other results were omitted from the sample, so actives are more common in it than they were. Unmarked numbers belong to inactive results. Cut-off read from the data, not from the text of the source: active = activity change below about -60%; inconclusive = no clear call, values can overlap the other calls; inactive = above about -39%.
test: qHTS Assay for inhibitors of the human cytomegalovirus (HCMV); settings: HFF cells, HCMV-luciferase reporter, 72 h; at 57.5 µM; hits give low values
Outline: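 Cell-based, HFFs, 1000 cells/well, 16 h 37C; cpds in DMSO + HCMV-luc, MOI 1 PFU/cell; 72 h 37C; OneGlo luminescence after 5 min RT; norm. to buffer vs Salinomycin 10uM.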
% is set by controls: 0 for no effect and ±100 for the full control effect.

Compound	activity change, negative = inhibition
CC(C)c1ccc(NC(=O)c2cc(S(=O)(=O)N3CCc4ccccc4C3)ccc2F)cc1	3.74%
COc1ccccc1OCC(O)CN1CCOCC1 (stereo not given)	-100% (active)
O=C(Cc1ccc(NC(=O)C2CCCN(C(=O)C3CCCCC3)C2)cc1)Nc1cccc(C(=O)N2CCCCC2)c1 (stereo not given)	1.06%
Cc1ccnc(NC(=O)c2ccc(NC(=O)c3ccco3)cc2)c1	-84.7% (active)
CCc1cccc(NC(=O)COC(=O)C2CCN(c3ccc(C(F)(F)F)cn3)CC2)c1	-14.3%
Cc1ccccc1N1CCN(C(=O)c2cccnc2)CC1	-6.56%
COc1ccc2c(c1)C(C)=CC(C)(C)N2C(=O)CNCc1ccc2c(c1)OCO2	-9.9%
COc1cccc(CNC(=O)CCC(=O)N2CC3CCCN3c3ccccc32)c1 (stereo not given)	-5.74%
Cc1ccc(NC(=O)c2nc(S(=O)(=O)Cc3cccc(C)c3)ncc2Cl)cc1	-94.3% (active)
O=C(Nc1cccc(Cl)c1N1CCOCC1)c1cccnc1	-21.6%
COc1ccc(-c2noc(CCC(=O)N3CCN(c4cccc(C)c4)CC3)n2)cc1	1.95%
CCc1ccccc1NC(=S)N(CCN1CCCCCC1)Cc1ccco1	29.5%
O=C(CCC1N=C2c3ccccc3N=C(SCc3ccccc3F)N2C1=O)NCCc1ccccc1 (stereo not given)	-29%
Cc1sc2ncnc(N3CCC(C(=O)Nc4ccc(F)cc4Cl)CC3)c2c1C	-21.6%
O=C(CCCN1C(=O)/C(=C/c2cccs2)SC1=S)Nc1ccc(O)cc1	-92.8% (active)
COc1ccc(CCNc2nc(-c3ccc(Cl)cc3)cc(C(F)(F)F)n2)cc1OC	-19.1%
Cc1nnc(N2CCC(C(=O)Nc3ccc(F)cc3)CC2)c2nn(-c3ccc(Cl)cc3)c(C)c12	-83.4% (active)
CN1CCC2(CC1)NC(=O)NC2=O	7.02%
CCC(C(=O)Nc1cccc(Cl)c1C)n1nc(-c2ccc(C)cc2)ccc1=O (stereo not given)	12.4%
S=c1c2[nH]cnc2ncn1CCSc1ncnc2nc[nH]c12	-16%
COc1ccc(-c2noc(CSc3nnc(-c4ccccc4)n3-c3ccc(F)cc3)n2)c(OC)c1	-21.4%
CCc1ccc(NC(=O)c2cc(S(=O)(=O)N3CCCC(C)C3)cn2C)cc1 (stereo not given)	-13.1%
O=c1c2cccnc2n(Cc2cccc(F)c2)c(=O)n1Cc1ccccc1Cl	-4.52%

Compound	activity change, negative = inhibition
Cc1ccc2cccc([N+](=O)[O-])c2n1	19.3%
CCC(C)(O)C(=O)OC1C(=O)OC2CC3C(C)=CC(=O)C(O)C3(C)C3C4(O)OCC23C1C(C)C4O (stereo not given)	-96.7% (active)
O=C(CN1C2CCC1CC(NC(=O)C1CC1)C2)NCc1ccccc1 (stereo not given)	18.9%
Cc1ccc(O)c(NC(=O)CCS(=O)(=O)c2nc(-c3ccc4c(c3)OCO4)cc(C(F)(F)F)n2)c1	14.6%
Cc1c(Br)c([N+](=O)[O-])nn1CC(=O)Nc1sc2c(c1C(=O)OC(C)C)CCC(C)C2 (stereo not given)	9.26%
Cc1cccc(N2CCN(C(=O)COCc3cc(-c4ccc5c(c4)OCO5)on3)CC2)c1C	10.8% and 0.0657%
CC(C)N(C(=O)Cn1c(SCC(=O)N2CCN(c3ccccc3)CC2)nc2ccccc21)C(C)C	-20.6%
COc1ccc(N2CCN(C(=S)Nc3ccc(S(N)(=O)=O)cc3)CC2)cc1	9.64%
Clc1cccc(Cl)c1Cl	-15.9%
O=C(COc1ccccc1)NCc1ccc2c(c1)CCN2C(=O)c1ccc(F)cc1	-6.87%
CCOc1ccc(-c2nnc3ccc(SC)nn23)cc1	-19.6%
COc1cccc(C(CC(=O)NCCN2CCOCC2)NS(=O)(=O)c2ccc(C)cc2)c1OC (stereo not given)	-35.5%
CCOC(=O)c1cc2c(=O)n3ccccc3nc2n(CCCOC)c1=NC(=O)C(C)(C)Oc1ccc(Cl)cc1	6.81%
CCN(C(=O)COC(=O)c1cc(S(=O)(=O)N2CCc3ccccc32)ccc1OC)C1CCS(=O)(=O)C1 (stereo not given)	-18%
CCCC(=O)Nc1ccc2oc(-c3ccc(O)c(Br)c3)nc2c1	94.7%
CCOC(=O)c1cc2c(=O)n3ccccc3nc2n(CC2CCCO2)c1=NC(=O)c1ccc(C(C)(C)C)cc1 (stereo not given)	23.6%
COc1ccccc1NC(=O)CN(c1ccccc1OC)S(=O)(=O)c1ccccc1	-93.1% (active)
Cc1ccccc1Cn1c2ccccc2c2cnn(CC(=O)NCc3ccco3)c(=O)c21	-95.6% (active)
O=C(CSCc1cnn(-c2ccccc2)c1-n1cccc1)NCc1ccccc1Br	-36.4%
COc1ccc(Nc2ncc3c(n2)CCN(C(=O)OC(C)(C)C)C3)cc1	12.2%
N#Cc1nc(/C=C/c2ccc(F)cc2)oc1NC1CCCCC1	-16.7%
COc1cccc(CNC(=O)Cn2ncn3c(cc4ccccc43)c2=O)c1	44.2%
Cc1ccc(Cl)cc1N1CCN(C(=O)CN2C(=O)COc3ccc(S(=O)(=O)N4CCOCC4)cc32)CC1	6.7%

Compound	activity change, negative = inhibition
Cc1ccc(NC(=O)CN2C(=O)CC(C)Sc3ccccc32)c(C)c1 (stereo not given)	-2.3%
Cc1cc(C)c(NC(=O)c2cc3sc(Cl)cc3n2C)c(C)c1	-0.202%
O=C(c1ccc2c(c1)N(Cc1ccc(Cl)cc1)C(=O)c1ccccc1S2(=O)=O)N1CCCCC1	-15.9%
COc1ccc(NC(=O)/C(N=Nc2cccc(S(=O)(=O)Nc3ccc(SC(F)F)cc3)c2)=C(\C)O)cc1	-70.6% (active)
O=C(c1ccc(C(F)(F)F)cc1)N1CCC(c2nc(-c3ccc(S(=O)(=O)N4CCCC4)cc3)no2)CC1	-39.7%
CCC(C)Cn1c(O)cc2nn(-c3nc4ccccc4s3)c(=O)c-2c1C (stereo not given)	-80.3% (active)
CCCN(CC(=O)Nc1ccccc1C)C(=O)c1cc(=O)[nH]c2ccccc12	42.9%
CCOc1ccccc1NC(=O)Cn1nnc(C(=O)Nc2ccc(C)c(C)c2)c1N	-18.4%
CCOC(=O)NN1C(=O)c2ccccc2NC1c1ccccc1O (stereo not given)	54.6%
Cn1c(=O)sc2cc(NS(=O)(=O)c3ccc(C(C)(C)C)cc3)ccc21	-1.79%
CC(C)NC(=O)Nc1cccc2c1O[C@@H](CN(C)S(=O)(=O)c1ccc(F)cc1)[C@@H](C)CN([C@H](C)CO)C2=O	7.5%
CCOc1ccc(Nc2nc3c(S(=O)(=O)c4cccc(Cl)c4)nnn3c3ccsc23)cc1	16.8%
CCOc1ccc(NC(=O)c2c(NC(=O)Cc3ccccc3)sc3c2CCCCC3)cc1	-74.7% (active)
CCn1c(/C=C/c2ccc([N+](=O)[O-])o2)nc2ccccc2c1=O	-99.1% (active)
Cn1nccc1NS(=O)(=O)c1ccc(F)cc1	19.9%
C=C(C)C(=O)O[C@H]1C/C(C)=C\C(=O)/C=C(\C)[C@H](O)[C@@H]2OC(=O)C(=C)[C@@H]21	-98.8% (active)
COc1cc(C(=O)Nn2c(CC(C)C)nc3ccccc3c2=O)cc(OC)c1OC	36.7%
CC(=O)N1c2ccccc2CC1C(=O)N1CCN(c2ccc(F)cc2)CC1 (stereo not given)	16.1%
Cc1nn(-c2ccccc2)c(C)c1NC(=O)COc1ccc(Cl)cc1Cl	-98.7% (active)
CC(=O)N1CCc2cc(S(=O)(=O)Nc3ccccc3N3CCN(C)CC3)ccc21	-37.8%
CCc1ccc(NC(=O)Cn2c(=O)n(CCC(=O)NCc3ccc4c(c3)OCO4)c(=O)c3ccccc32)cc1	7.9%
CCn1c(SCC(=O)NC2CC2)nnc1-c1ccccn1	-72.6% (active)
COc1cccc(-c2nnc3n(CCc4ccccc4)c(=O)c4ccccc4n23)c1O	2.64%

Compound	activity change, negative = inhibition
CCCN1CCc2nc(N3CCN(C)CC3)ncc2C1	0.276%
O=C(COc1ccccc1)OCc1cc(=O)n2nc(-c3cccs3)sc2n1	24.1%
Cc1ccc(CNC(=O)CSc2c(C)cnc3c2c(=O)n(C)c(=O)n3C)cc1	-25%
COc1ccc(-n2nc3c(c2NC(=O)c2ccc(N4C(=O)CCC4=O)cc2)CSC3)cc1	0%
CCCc1ccc(OCc2ccc(C(=O)N/N=C/c3cccc([N+](=O)[O-])c3)o2)c(OC)c1	-67.9% (active)
CCc1ccc(CNC(=O)C2CCN(c3nn4cc(-c5ccc(F)cc5)nc4s3)CC2)cc1	0%
CCOC(=O)N1CCC(NC(=O)C(NS(=O)(=O)c2ccc3c(c2)CCN3C(=O)CC)C(C)C)CC1 (stereo not given)	1.92%
CN(C)S(=O)(=O)c1cc(C(=O)N2CCC(C(=O)O)(c3ccccc3)CC2)ccc1Cl	14.8%
Cc1ccccc1CNC(=O)c1ccc(NC(=O)N2CCCCc3ccccc32)cc1	-4.65%
CC(C)=CCCC(C)CN1CCC(n2nccc2NC(=O)c2ccccc2)CC1 (stereo not given)	-18.5%
Cn1nccc1C(=O)NC1CCCc2c1cnn2-c1ccccc1F (stereo not given)	-80% (active)
Cn1c(=O)c2c(nc(SCC(=O)Nc3ccc(F)cc3)n2Cc2ccc(Cl)cc2)n(C)c1=O	-3.29%
CC1C(=O)N(Cc2ccccc2)c2ccccc2N1C(=O)c1ccccc1 (stereo not given)	-73.6% (active)
CC(C)Cn1c(-c2ccc(S(=O)(=O)N3CCOCC3)cc2)csc1=Nc1cc(Cl)ccc1Cl	0.205%
O=C(Nc1ccc(O)c(-c2nc3ccccc3o2)c1)c1ccc(-c2cccc(Cl)c2)o1	11.5%
O=C(CN1CCN(c2ccc(Cl)cc2)CC1)c1ccccc1	-68.8% (active)
CC1C(C)N(C(=O)CCl)c2ccccc2N1C(=O)CCl (stereo not given)	-38.8%
CCCN(C(=O)Cn1cc(S(=O)(=O)N2CCN(c3ccccc3F)CC2)c2ccccc2c1=O)c1cccc(C)c1	-13.9%
COc1cc(C)ccc1OCCSc1nc2ccc(NC(=O)c3ccc(C)cc3)cc2s1	24.3%
O=C(CSc1ccccc1)Nc1cccc(S(=O)(=O)N2CCCCC2)c1	-4.82%
O=c1c(NCc2cccs2)nccn1-c1ccccc1	54.2%

— PubChem BioAssay AID1259415 (National Center for Advancing Translational Sciences (NCATS), 2018)
